# According to ChEMBL document CHEMBL3988442, “University of Dundee, Small-Polar-MMV Screening Library” (2021):
# Hit rate of the full screen: of about 48,000 compounds, about 13,000 (27%) showed an effect of 50% or more. The list shows a part of the results.
# System: Wolbachia pipientis
# Assay: Anti-Wolbachia Cell-Based Screen
# Assay type: functional
# Set-up: scale not given: in the data most compounds retested in dose-response had high values
# Conditions: 5 µM
row,SMILES,Percent Effect
1,CCN(C)CC1CCN(C(=O)Nc2ccc(C)cc2)C1 (centres undefined),-10.96%
2,CNc1cc(C)nc(C2CN(Cc3cc[nH]n3)CCO2)c1 (centres undefined),-11.69%
3,COc1ccc(Cl)cc1NC(=O)N(C)CC(O)COCCOC(C)C (centres undefined),-8.214%
4,CCOCCC(=O)N1CCCN(c2ccccc2C)CC1,0.9002%
5,COc1ccnc(N(C)Cc2c(C)noc2C)n1,0.6416%
6,COCCN(C(=O)c1ccoc1C)c1ccc(C#N)cc1,-4.794%
7,CNC(=O)[C@@H]1C[C@@H](N)CN1C(=O)CCSCc1ccc(F)cc1,-13.45%
8,CC(C)n1c(=O)c2sccc2n(CC(=O)Nc2ccccc2)c1=O,126.1%
9,CC(C)c1noc(CS(=O)(=O)CC(=O)NCCOc2ccccc2)n1,13.06%
10,CC1CCN(c2cc(CCC3CCCN3)ncn2)CC1.Cl (centres undefined),81.62%
11,Cc1nc2c(c(=O)[nH]1)CN(Cc1ccc3c(c1)CCCN3C)CC2,56.56%
12,Cc1cnn(CCNCc2cccnc2)c1,-0.61%
13,CN(C)CCOC1CC2(CCN(c3cnccn3)CC2)c2ccccc21.O=C(O)C(F)(F)F (centres undefined),-0.2574%
14,COc1c(CNC2(c3ccc(Cl)cc3)CCC2)c(C)nn1C,-12.89%
15,Cc1ccc(C(NC(=O)C2CC2)c2cccc(S(C)(=O)=O)c2)cc1 (centres undefined),85.76%
16,CN(CCn1cccn1)S(=O)(=O)N1CCCC1c1ccco1 (centres undefined),-2.44%
17,CC(C)c1ccc(S(=O)(=O)Cc2nc(N)nc(N(C)C)n2)cc1,13.19%
18,O=C(CCNc1ncccn1)NCc1csc(Br)c1,22.34%
19,CCOc1cccc2c1OCC(=O)N(c1ccc(N(C)C)cc1)C2,138.3%
20,COc1cccc2[nH]cc(CCNC(=O)N3CCOCC3C3CC3)c12 (centres undefined),-14.93%
21,CC(C)n1nc(Cn2cccn2)c2c1CN(C1CCOC1)C2.O=C(O)C(F)(F)F (centres undefined),-7.587%
22,CC1CCN(C(=O)C2(Cc3cc(C4CCOC4)no3)CCNCC2)CC1.Cl (centres undefined),189.1%
23,CN(C)C(=O)c1cccc(CNc2ccc(C#N)cn2)c1,29.09%
24,COCCn1c2c(ccc1=O)CCN(C(=O)C1CC=CC1)CC2,102.1%
25,CCCc1nnc(N(C)CC2CCN(CC(C)C)CC2)o1,-8.883%

row,SMILES,Percent Effect
1,Cc1ncccc1NC(=O)[C@H]1C[C@@H]2CCN(Cc3ccsc3)C[C@H]2O1.O=C(O)C(F)(F)F.O=C(O)C(F)(F)F,-7.023%
2,O=C(COCC1CCCCO1)N1CCN(Cc2ccccc2F)C(=O)C1 (centres undefined),-11.31%
3,Cc1cc(CN2CC3(CCN(C(=O)C4CC4)CC3)CC2C(=O)O)oc1C (centres undefined),-14.13%
4,Brc1cnc(NCCCOCC2CCOCC2)nc1,13.33%
5,CC(=O)N1CCC(c2nccnc2Nc2ncc(C)s2)CC1,69.11%
6,COC(=O)CCNC(=O)c1ccc(NC(=O)N(C)CC(C)(C)C)cc1,28.42%
7,Cc1cc(C)n(CC2CCCN2CC(=O)N(C)C)n1 (centres undefined),-0.9617%
8,CCOc1ncccc1CNC(=O)NC1CCOc2ccccc21 (centres undefined),109.6%
9,CCc1noc(CN2CCCC2c2noc(C3CC3)n2)n1 (centres undefined),2.482%
10,NS(=O)(=O)CCN(CCc1cccc(F)c1)C1CCCC1,101.5%
11,COCCNC(=O)[C@H]1C[C@@H]2CCN(CCc3ccccc3)C[C@H]2O1.O=C(O)C(F)(F)F,28.03%
12,Cc1nc(C2CCCN2Cc2nnc(C3CC3)o2)no1 (centres undefined),5.301%
13,Cc1ccc(OCC(=O)NC2(C#N)CCSCC2)cc1C,-7.391%
14,CC(C)C(C(=O)NC1CC1)n1cnc2cc(F)c(F)cc21 (centres undefined),15.81%
15,CC(CNS(=O)(=O)CCCC#N)c1ccsc1 (centres undefined),-6.761%
16,Cc1ccc(Oc2ncccc2CNC2CCOCC2)cn1,-4.901%
17,CCC1CCCCN1Cc1ncc(C(C)(C)C)o1 (centres undefined),88.88%
18,CCc1ncncc1C(=O)NCCNS(=O)(=O)c1ccc(C)cc1,8.343%
19,Cc1occc1C(=O)N1CCCC2(CCN(CCN3CCCC3)C2=O)C1.O=C(O)C(F)(F)F (centres undefined),-1.514%
20,Cc1cccc(C(=O)N2CCN(S(C)(=O)=O)[C@@H](C)C2)c1C,-0.07044%
21,CC(C)NC1CCc2c(ccc(=O)n2CCN2CCCC2=O)C1.O=C(O)C(F)(F)F (centres undefined),-4.2%
22,Cc1nc(CCCNC(=O)[C@H]2CNC[C@@H](C(=O)N3CCCC3)C2)sc1C,84.73%
23,c1cc(CN2CCCC2)cc(-n2ccnc2-c2ccncc2)c1,-6.612%
24,CCc1cc(C(=O)N2CCCC2c2nc(C)c(CC)c(O)n2)on1 (centres undefined),110.9%
